Our source for the outcome and AC50 values is PubChem BioAssay (EPA / NIEHS).

Activity calls are given as the source filed them. How the source made its calls: active means hit-call score of the fitted dose curve at least 0.9, where 1 is the maximum; inactive means score below 0.9.

Assay [1] can be described thus: ATG_CMV_CIS: Attagene CIS-FACTORIAL HepG2 Assay for human CMV (Internal Marker) (AID 2282928).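 Further: endpoint acts as a background internal control marker rather than a target.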 The settings on record: HepG2 CMV promoter reporter, transcription factor profiling; actives raise or lower the signal. Put shortly: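 Bidirectional fits against DMSO are applied to reporter mRNA, read by RT-PCR with capillary electrophoresis, from HepG2 cells exposed 24 h. The endpoint serves as an internal CMV background marker within the cis-factorial reporter panel.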

Assay [2] in a line: ATG_DR4_LXR_CIS: Attagene CIS-FACTORIAL HepG2 Assay for human Liver X Receptor (LXR), DR4 submotif (AID 2282929). The following applies: HepG2 Attagene DR4 cis-reporter, mRNA transcription; actives raise or lower the signal. Put shortly: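 HepG2 cells transiently transfected with cis-promoter-driven multiplexed reporter units (DR4 element) were dosed for 24 h. Reporter mRNA was quantified by RT-PCR, fluorescent primer extension, HpaI digestion and capillary electrophoresis; bidirectional fitting versus DMSO baseline.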

Assay [3] addresses Aryl hydrocarbon receptor (Homo sapiens) (UniProt P35869). Briefly: ATG_Ahr_CIS: Attagene CIS-FACTORIAL HepG2 Assay for human Aryl Hydrocarbon Receptor (Ahr) (AID 2282930). The settings on record: HepG2 AhR cis-factorial reporter transcription; actives raise or lower the signal. Put shortly:
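Reporter mRNA levels, quantified by RT-PCR and fluorescent capillary electrophoresis, reflect endogenous AhR transcriptional activity in HepG2 cells carrying transfected cis-promoter reporter constructs. Readout at 24 h post-dose; gain or loss fitted against DMSO baseline.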

A short description of assay [4]: ATG_AP_1_CIS: Attagene CIS-FACTORIAL HepG2 Assay for human Activator Protein 1 (AP-1) (AID 2282931). The settings on record: HepG2 Attagene cis-factorial AP-1 reporter mRNA; actives raise or lower the signal. Put shortly: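 HepG2 cells transiently transfected with cis-element-driven multiplex reporter units; 24 h compound exposure. Reporter mRNA quantified by RT-PCR, FAM-labelled fragments resolved by capillary electrophoresis; bidirectional fit versus DMSO baseline.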

Assay [5] can be described thus: ATG_AP_2_CIS: Attagene CIS-FACTORIAL HepG2 Assay for human Activator Protein 2 (AP-2) (AID 2282932). The following applies: HepG2 AP-2 cis-reporter, Attagene transcription factor profiling; actives raise or lower the signal. Put shortly:
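Transiently transfected HepG2 cells are exposed to chemical for 24 h. Reporter transcripts are then measured as fluorescence following RT-PCR and capillary separation, and gain- or loss-of-signal is fitted relative to DMSO.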

Assay [6] is described as follows: ATG_BRE_CIS: Attagene CIS-FACTORIAL HepG2 Assay for human Bone Morphogenetic Protein (BMP) Response Element (BRE) (AID 2282933). The following applies: HepG2 BMP response element reporter, Attagene transcription factor profiling; actives raise or lower the signal. Put shortly:
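Multiplexed cis-reporter assay, HepG2, 24 h exposure. mRNA from reporter units quantified via RT-PCR/CE; DMSO baseline; bidirectional curve fit.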

Assay [7] deals with Transcription factor E2F1 (Homo sapiens) (UniProt Q01094). Briefly: ATG_E2F_CIS: Attagene CIS-FACTORIAL HepG2 Assay for human E2F Transcription Factor 1 (AID 2282935). The settings on record: HepG2 Attagene cis-reporter, E2F reporter RNA transcripts; actives raise or lower the signal. Put shortly: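 Fluorescent RT-PCR products, digested with HpaI for 2 h at 37 C, are separated by capillary electrophoresis. Source RNA comes from transfected HepG2 cultures treated for 24 h.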
Transcription factor E2F1 (Homo sapiens), sequence (Q01094 whole entry, looked up): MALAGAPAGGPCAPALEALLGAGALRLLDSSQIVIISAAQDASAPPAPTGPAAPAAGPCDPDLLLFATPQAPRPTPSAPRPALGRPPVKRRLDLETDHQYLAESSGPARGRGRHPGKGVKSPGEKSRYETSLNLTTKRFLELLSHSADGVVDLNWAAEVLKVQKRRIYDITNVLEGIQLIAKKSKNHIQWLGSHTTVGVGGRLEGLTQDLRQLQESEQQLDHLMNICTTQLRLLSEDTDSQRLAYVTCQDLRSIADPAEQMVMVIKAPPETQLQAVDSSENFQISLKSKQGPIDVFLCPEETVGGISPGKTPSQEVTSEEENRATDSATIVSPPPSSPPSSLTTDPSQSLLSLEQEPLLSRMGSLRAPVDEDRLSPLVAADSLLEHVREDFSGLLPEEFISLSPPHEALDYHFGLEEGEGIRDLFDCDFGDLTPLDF

Assay [8] can be described thus: ATG_E_Box_CIS: Attagene CIS-FACTORIAL HepG2 Assay for human Enhancer Box (E-box) (AID 2282936). The following applies: HepG2 E-box cis-reporter transcription, actives raise or lower the signal. Put shortly: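 Fluorescent reporter fragments separated by capillary electrophoresis gave the signal; mRNA came from HepG2 cells transfected with cis-element reporters and treated 24 h. Curves fitted bidirectionally relative to DMSO controls.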

Assay [9] in a line: ATG_M_61_CIS: Attagene CIS-FACTORIAL HepG2 Assay for M61 Transcription Factor (Internal Marker) (AID 2282937). The following applies: HepG2 Attagene CIS-FACTORIAL M61 internal marker reporter; actives raise or lower the signal. Put shortly:
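HepG2 cells transiently transfected with cis-element-driven multiple reporter transcription units, dosed for 24 h. Reporter mRNA measured by RT-PCR, 6-FAM primer-extension labelling, HpaI digestion and capillary electrophoresis; bidirectional fit versus DMSO baseline.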

Assay [10] addresses Retinoic acid receptor alpha (Homo sapiens) (UniProt P10276). Put plainly: ATG_DR5_RAR_CIS: Attagene CIS-FACTORIAL HepG2 Assay for human Retinoic Acid Receptor Alpha (RARE), DR5 submotif (AID 2282934).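 On AC50: reporter responds to endogenous RAR alpha beta and gamma in HepG2 not RARA alone.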 The following applies: HepG2 Attagene cis-factorial RARE DR5 reporter, mRNA; actives raise or lower the signal. Put shortly:
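Reporter transcripts from a DR5-regulated unit, measured via RT-PCR plus capillary electrophoresis, reflect endogenous RAR activity in transiently transfected human HepG2 liver cells. Exposure lasted 24 h; gain or loss of signal scored against DMSO.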

The AC50 is the midpoint of the concentration-response curve, whichever way the signal moves.

Retinoic acid receptor alpha (Homo sapiens), sequence (P10276 whole entry, looked up): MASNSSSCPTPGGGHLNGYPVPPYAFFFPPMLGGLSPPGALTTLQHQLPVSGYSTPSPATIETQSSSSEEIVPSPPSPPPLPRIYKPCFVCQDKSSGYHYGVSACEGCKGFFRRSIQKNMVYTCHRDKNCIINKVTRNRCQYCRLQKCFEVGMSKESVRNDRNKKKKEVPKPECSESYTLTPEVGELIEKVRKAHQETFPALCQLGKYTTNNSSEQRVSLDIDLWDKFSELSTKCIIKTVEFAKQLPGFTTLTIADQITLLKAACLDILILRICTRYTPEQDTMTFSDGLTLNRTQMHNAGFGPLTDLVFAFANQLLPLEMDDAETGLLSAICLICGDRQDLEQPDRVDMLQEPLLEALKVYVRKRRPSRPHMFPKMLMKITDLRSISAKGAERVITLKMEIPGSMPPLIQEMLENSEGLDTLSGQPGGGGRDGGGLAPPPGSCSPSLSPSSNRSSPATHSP
Aryl hydrocarbon receptor (Homo sapiens), sequence (P35869 whole entry, looked up): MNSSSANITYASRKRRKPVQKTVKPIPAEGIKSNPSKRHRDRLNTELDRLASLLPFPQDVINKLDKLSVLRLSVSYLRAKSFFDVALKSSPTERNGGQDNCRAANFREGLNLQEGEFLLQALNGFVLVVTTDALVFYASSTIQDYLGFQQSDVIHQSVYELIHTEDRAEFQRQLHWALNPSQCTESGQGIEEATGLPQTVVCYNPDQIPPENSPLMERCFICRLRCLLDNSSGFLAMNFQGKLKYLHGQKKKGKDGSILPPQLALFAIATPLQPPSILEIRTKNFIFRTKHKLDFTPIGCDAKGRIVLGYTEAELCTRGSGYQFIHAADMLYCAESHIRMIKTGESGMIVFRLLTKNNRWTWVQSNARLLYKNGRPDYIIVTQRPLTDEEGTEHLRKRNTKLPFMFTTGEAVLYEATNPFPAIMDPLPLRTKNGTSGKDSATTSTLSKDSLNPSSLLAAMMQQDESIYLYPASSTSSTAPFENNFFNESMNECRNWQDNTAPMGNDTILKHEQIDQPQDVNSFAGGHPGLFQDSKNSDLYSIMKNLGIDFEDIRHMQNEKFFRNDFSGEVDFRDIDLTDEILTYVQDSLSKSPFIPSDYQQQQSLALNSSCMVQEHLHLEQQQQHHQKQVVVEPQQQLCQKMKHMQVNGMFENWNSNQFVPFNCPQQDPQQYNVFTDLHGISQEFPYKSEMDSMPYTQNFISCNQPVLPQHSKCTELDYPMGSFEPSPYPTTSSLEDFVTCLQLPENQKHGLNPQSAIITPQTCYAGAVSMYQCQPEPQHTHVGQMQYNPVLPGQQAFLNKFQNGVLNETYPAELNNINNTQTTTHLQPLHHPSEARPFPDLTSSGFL

In the case of `NNC(=S)NN`, the outcome in assay [1], in assay [2], in assay [3], in [4], in [5] and in assay [6] was inactive. For the same molecule, the result in assay [7], in [8] and in assay [9] was inactive.
`CCC[CH2][Sn]([Cl])([Cl])[Cl]`: the outcome in assay [1], in assay [2], in assay [3], in [4], in assay [5] and in assay [6] was inactive. In addition, the result in assay [7] and in assay [8] was inactive.
In the case of `O=S(=O)(c1ccc(Cl)cc1)c1ccc(Cl)cc1`, the concentration at half-maximal activity (AC50) in assay [1] is 16.5 µM (active); in assay [4] it was 35.8 µM (active). Also, the molecule was called inactive in assay [2], in [3], in assay [5], in assay [6], in assay [7] and in assay [8].
On to `CCCCOCCOC(C)=O`, for which the molecule was called inactive in assay [1], in assay [2], in [3], in [4], in [5] and in assay [6]. Besides, the molecule was classed as inactive in [7] and in [8].
For the molecule `CC1(C)Cc2cccc(O)c2O1`, the call in assay [1], in assay [2], in assay [3], in assay [4], in assay [5] and in [6] was inactive. Also, the molecule was called inactive in [10], in assay [7], in assay [8] and in assay [9].
Regarding `O=C(NCO)NCO`, the molecule was called inactive in assay [1], in assay [2], in [3], in assay [4], in [5] and in [6]. The outcome in assay [7], in assay [8] and in assay [9] was inactive.
As for `CC(C)OC(=O)Nc1ccccc1`, the call in assay [1], in assay [2], in assay [3], in assay [4], in assay [5] and in [6] was inactive. Besides, the molecule was called inactive in assay [10], in [7] and in assay [9].
With `ClC1(Cl)C2(Cl)C3(Cl)C4(Cl)C(Cl)(Cl)C5(Cl)C3(Cl)C1(Cl)C5(Cl)C24Cl` (stereo not given), the call in [1], in [2], in assay [3], in assay [4], in assay [5] and in assay [6] was inactive. The molecule was called inactive in assay [10], in assay [7] and in [9].
Turning to `COP(=S)(OC)Oc1c(Cl)cc(C)cc1Cl`, the outcome in [1], in assay [2], in assay [3], in assay [4], in assay [5] and in assay [6] was inactive. Besides, the molecule was called inactive in assay [10], in assay [7] and in [9].
As for `N#Cc1ccccn1`, the molecule was classed as inactive in assay [1], in assay [2], in [3], in assay [4], in [5] and in assay [6]. Moreover, the call in [10], in assay [7], in [8] and in assay [9] was inactive.
With `CCCCCCCCCl`, the outcome in [1], in assay [2], in assay [3], in [4], in [5] and in assay [6] was inactive. The result in assay [10], in [7], in assay [8] and in assay [9] was inactive.
For `CN(C)N=O`, the outcome in [1], in [2], in assay [3], in assay [4], in assay [5] and in [6] was inactive. In addition, the molecule was classed as inactive in assay [10], in assay [7], in [8] and in [9].
As for `CCC(C)(C)c1ccc(O)c(C(C)(C)CC)c1`, the AC50 was 11.1 µM (active) in assay [1], 4.91 µM (active) in [2], 12.8 µM (active) in assay [4] and 5.73 µM (active) in [10]. The molecule was called inactive in assay [3], in assay [5], in [6], in assay [7], in [8] and in assay [9].
Consider `CCN1CCC2(CC1)COc1cc3c(cc12)N(C(=O)c1ccc(-c2ccc(-c4nnc(C)o4)cc2C)cc1)CC3`, for which, in [1], the AC50 is 5.81 µM (active). The molecule was called inactive in [2], in assay [3], in assay [4], in assay [5], in [6] and in [10]. The outcome in [7], in assay [8] and in [9] was inactive.
Turning to `Clc1nc(Cl)nc(Cl)n1`, the call in [1], in assay [2], in [4], in assay [5], in assay [6] and in assay [7] was inactive. Moreover, the result in assay [8] and in [9] was inactive. The AC50 in [3] was 69 µM (active).
`COP(=O)(OC)O/C(=C\Cl)c1cc(Cl)c(Cl)cc1Cl`: the outcome in [1], in [3], in [10], in assay [7] and in assay [9] was inactive. The concentration at half-maximal activity (AC50) in assay [2] was 58.2 µM (active); in assay [4], 62.4 µM (active); in assay [5], 26.9 µM (active); in assay [6], 70.3 µM (active).
`CC(C)CCCCCCOC(=O)c1ccccc1C(=O)OCCCCCCC(C)C`: the outcome in assay [1], in assay [2], in assay [3], in [4], in assay [5] and in assay [6] was inactive. Besides, the call in assay [7], in assay [8] and in [9] was inactive.
In the case of `O=C/C=C/c1ccccc1`, the call in [1], in assay [2], in assay [3], in assay [4], in [5] and in [10] was inactive. The call in assay [7], in [8] and in assay [9] was inactive.
